Compound activity as filed in PubChem BioAssay.
Compounds with a hit are over-represented: about 6.8% of the library has one in this group of screens.
Pf Dd2 growth – inhibitors of Plasmodium falciparum Dd2 growth | hit rate 2.3% among 94,000 | activity change, % at 10 µM | AID 1159554 | P. falciparum Dd2 growth, SYBR Green, 72 h; hits give low values; in the data active = activity change below about -80%; inconclusive = no clear call, values can overlap the other calls
T cruzi growth-1 – blocks T. cruzi growth in NIH3T3 culture. T. cruzi beta-gal in NIH3T3, GalScreen luminescence, 90 h. hit rate 5.9% among 77,000. inhibition, % at 8.34 µM;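 active = mean inhibition above about 93%, with at least 55% of replicates each passing it, limit read from the data, passing the limit was not always enough; inconclusive = only one of those two conditions holds; inactive = neither condition holds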
C diff growth – blocks growth of Clostridium difficile | AID 1259249 | growth activity, negative = inhibition, % at 16 µg/mL (by protocol) | hit rate 0.25% among 86,000 | Clostridium difficile clinical isolate growth, OD600, 24 h; hits give low values;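 active = mean growth activity at or below -80% and every replicate also at or below -80%; inconclusive = mean at or below -80% but some replicate above -80%; inactive = mean growth activity above -80%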;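 also: 0% = DMSO wells and -100% = levofloxacin 16 µg/mL wells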
T cruzi growth-2 – inhibitors of T. cruzi proliferation; AID 651739; hit rate 72% among 5,600; T. cruzi beta-gal in NIH3T3, GalScreen luminescence, 90 h; shares compounds with T cruzi growth-1; inhibition, % at 8.35 µM;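 active = mean replicate inhibition above about 95% and at least 55% of replicates individually reaching it, limit read from the data; inconclusive = only one of the two criteria is met; inactive = neither criterion is met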
T cruzi growth-3 – Trypanosoma cruzi proliferation inhibition; shares compounds with T cruzi growth-1; T. cruzi beta-gal in NIH3T3, GalScreen luminescence, 90 h; inhibition, % at 2.09 µM; hit rate 21% among 5,600; AID 651740;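 active = mean inhibition above about 95%, with at least 55% of replicates also reaching it, limit read from the data; inconclusive = meets just one of the two conditions; inactive = meets neither condition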;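 also: plate controls were neutral control median for no effect and positive control median for full effect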
3T3 cytotox – kills mouse NIH/3T3 fibroblasts | shares compounds with T cruzi growth-1 | NIH/3T3 viability, CellTiter-Glo ATP luminescence, 90 h | cytotoxicity (signal decrease), % at 8.35 µM | hit rate 14% among 5,600;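 active = mean signal decrease across replicates above about 35% based on untreated-well scatter, with enough replicates individually passing, limit read from the data; inconclusive = no rule stated though some were filed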;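 also: 0% = median of neutral control wells and 100% = median of positive control wells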
NIH3T3 tox 2 – cytotoxicity in mouse NIH/3T3 fibroblasts; NIH/3T3 viability, CellTiter-Glo ATP luminescence, 90 h; inhibition, % at 24.9 µM; AID 651744; hit rate 56% among 5,600; shares compounds with T cruzi growth-1;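 active = mean loss of cell viability signal at or above a set limit, and enough replicates individually reaching it; inconclusive = meets only the mean limit or only the replicate share; inactive = meets neither condition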;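 also: 0% = median of neutral control wells and 100% = median of positive control wells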
* = called active by the depositor; ? = inconclusive; nt = not tested or not shown; + = active, no number.

SMILES	Pf Dd2 growth	T cruzi growth-1	C diff growth	T cruzi growth-2	T cruzi growth-3	3T3 cytotox	NIH3T3 tox 2
O=C(Cc1ccccn1)N1CCCCN2[C@@H](CO)[C@H](c3ccc(C#Cc4ccccc4)cc3)[C@@H]2C1	-20.0	114.3*	26.9	109.3*	52.7	38.8*	105.3*
CC(=O)N1[C@@H]2Cn3c(ccc(-c4cccc(C(=O)N(C)C)c4)c3=O)[C@H]1[C@@H](C(=O)O)[C@@H]2CO	22.3	nt	1.9	nt	nt	nt	nt
C=CCN1C(=S)N[C@@H]2c3ccccc3O[C@@]1(C)[C@@H]2C(=O)OCC	nt	nt	6.5	nt	nt	nt	nt
O=C(O)[C@H]1[C@H](CO)[C@H]2Cn3c(ccc(-c4ccncc4)c3=O)[C@@H]1N2C(=O)C1CCCCC1	-13.4	49.3	0.9	nt	nt	nt	nt
COC(=O)[C@H]1[C@H](CO)[C@H]2Cn3c(ccc(-c4ccc(F)cc4)c3=O)[C@@H]1N2Cc1ccccc1	-2.6	27.9	3.8	nt	nt	nt	nt
COc1ccc(C#Cc2ccc([C@@H]3[C@@H](CO)N4CCCCN(C(=O)Cc5cccnc5)C[C@H]34)cc2)cc1	-40.2	100.2*	14.8	106.2*	37.8	24.4	105.1*
N#Cc1cccc(-c2ccc([C@H]3[C@@H](CO)N4CCCCN(C(=O)Cc5ccccc5)C[C@@H]34)cc2)c1	29.9	109.6*	0.2	103.1*	76.8	-5.1	0.2
C=CC1CN2CCC1C[C@@H]2CO (some centres not stated)	nt	nt	-7.5	nt	nt	nt	nt
COC(=O)[C@H]1[C@H](CO)[C@H]2Cn3c(ccc(-c4cccc(OC)c4)c3=O)[C@@H]1N2C(=O)c1cnccn1	8.0	-0.7	-3.2	nt	nt	nt	nt
O=C(Cc1cccnc1)N1CCCCN2[C@H](CO)[C@@H](c3ccc(C#CC4CC4)cc3)[C@H]2C1	-34.1	23.5	-6.8	nt	nt	nt	nt
COC(=O)C[C@H]1CC[C@@H]2NC[C@H](O)COC[C@H]2O1	-8.5	105.3*	4.8	15.3	18.0	-7.1	15.9
COc1ccc(C#Cc2ccc([C@H]3[C@H](CO)N4CCCCN(C(=O)Cc5ccncc5)C[C@@H]34)cc2)cc1	-62.2	105.9*	45.2	107.7*	81.2	20.4	104.7*
COC(=O)C[C@@H]1CC[C@@H]2NC[C@H](O)COC[C@H]2O1	7.8	50.0	7.5	nt	nt	nt	nt
CCCN1[C@@H]2Cn3c(ccc(-c4ccc(F)cc4)c3=O)[C@H]1[C@@H](C(=O)OC)[C@@H]2CO	8.1	25.6	-2.4	nt	nt	nt	nt
COC(=O)[C@H]1[C@H](CO)[C@H]2Cn3c(ccc(C4=CCCCC4)c3=O)[C@@H]1N2Cc1ccccn1	8.4	100.8*	0.1	-19.9	-4.3	-4.1	3.8
CCCN1[C@@H]2Cn3c(cccc3=O)[C@H]1[C@@H](C(=O)N(C)C)[C@@H]2CO	nt	49.2	-0.4	nt	nt	nt	nt
COc1ccc(-c2ccc([C@H]3[C@@H](CO)N4CCCCN(C(=O)Cc5ccccc5)C[C@@H]34)cc2)cc1	-51.1	102.1*	-7.9	106.8*	105.9*	18.7	?
O=C(O)[C@@H]1[C@@H](CO)[C@@H]2Cn3c(ccc(-c4cccc(F)c4)c3=O)[C@H]1N2CCc1ccccc1	-2.6	7.5	1.2	nt	nt	nt	nt
COC(=O)[C@@H]1[C@@H](CO)[C@@H]2Cn3c(ccc(C4=CCCCC4)c3=O)[C@H]1N2Cc1ccccn1	10.3	94.6	2.1	nt	nt	nt	nt
COc1ccc(C#Cc2ccc([C@@H]3[C@H](CO)N4CCCCN(C(=O)Cc5ccncc5)C[C@@H]34)cc2)cc1	-71.0	111.8*	44.7	103.2*	86.2	14.8	104.4*
O=C(Cc1ccccc1)N1CCCCN2[C@H](C1)[C@H](c1ccc(-c3ccccc3)cc1)[C@@H]2CO	5.7	40.5	50.0	nt	nt	nt	nt
O=C(Cc1cccnc1)N1CCCCN2[C@H](CO)[C@H](c3ccc(C#CC4CCCC4)cc3)[C@@H]2C1	2.0	110.5*	-18.7	89.2	44.0	33.6	78.0*
CC(C)CC#Cc1ccc([C@@H]2[C@@H](CO)N3CCCCN(C(=O)Cc4ccccn4)C[C@@H]23)cc1	1.7	75.1	-12.7	nt	nt	nt	nt
CCCN1[C@@H]2c3cccc(=O)n3C[C@H]1[C@H](CO)[C@H]2C(=O)N(C)C	nt	45.1	1.2	nt	nt	nt	nt
O=C(O)[C@H]1[C@H](CO)[C@H]2Cn3c(ccc(C4=CCCCC4)c3=O)[C@@H]1N2C(=O)Cc1ccccn1	nt	-43.2	-2.9	nt	nt	nt	nt
SMILES	Pf Dd2 growth	T cruzi growth-1	C diff growth	T cruzi growth-2	T cruzi growth-3	3T3 cytotox	NIH3T3 tox 2
OC[C@H]1[C@H]2c3ccccc3NC[C@H]2N1Cc1cccnc1	-10.1	60.9	-4.3	nt	nt	nt	nt
O=C(Cc1cccnc1)N1CCCCN2[C@@H](CO)[C@@H](c3ccc(C#CC4CC4)cc3)[C@@H]2C1	-22.2	85.5	-8.3	nt	nt	nt	nt
COc1ccc(-c2ccc([C@@H]3[C@@H](CO)N4CCCCN(C(=O)Cc5ccncc5)C[C@H]34)cc2)cc1	-47.4	54.8	6.2	nt	nt	nt	nt
O=C(O)[C@@H]1[C@@H](CO)[C@@H]2Cn3c(ccc(-c4ccc(F)cc4)c3=O)[C@H]1N2CC1CCCCC1	nt	15.2	4.4	nt	nt	nt	nt
O=C(Cc1cccnc1)N1CCCCN2[C@H](CO)[C@H](c3ccc(C#CC4CC4)cc3)[C@H]2C1	-31.0	-207.7	-14.5	nt	nt	nt	nt
COc1ccc(-c2ccc([C@@H]3[C@H](CO)N4CCCCN(C(=O)Cc5ccccc5)C[C@@H]34)cc2)cc1	-30.4	98.7*	4.0	104.3*	78.0	26.4	105.6*
COC(=O)[C@H]1[C@H](CO)[C@H]2Cn3c(ccc(C4=CCCCC4)c3=O)[C@@H]1N2C(=O)CC1CC1	4.9	7.4	-6.2	nt	nt	nt	nt
N#Cc1cccc(-c2ccc([C@H]3[C@H]4CN(C(=O)Cc5cccnc5)CCCCN4[C@H]3CO)cc2)c1	8.5	71.0	2.7	nt	nt	nt	nt
CN(C)CC#Cc1ccc([C@@H]2[C@@H](CO)N3CCCCN(C(=O)Cc4ccccn4)C[C@@H]23)cc1	-3.7	90.9	0.9	nt	nt	nt	nt
O=C(Cc1cccnc1)N1CCCCN2[C@H](CO)[C@H](c3ccc(C#CC4CC4)cc3)[C@@H]2C1	-17.5	86.8	-9.6	nt	nt	nt	nt
O=C(Cc1cccnc1)N1CCCCN2[C@H](CO)[C@@H](c3ccc(/C=C/c4ccccc4)cc3)[C@H]2C1	9.0	105.1*	6.2	108.7*	72.6	33.2	103.6*
COc1ccc(C#Cc2ccc([C@@H]3[C@H](CO)N4CCCCN(C(=O)Cc5cccnc5)C[C@@H]34)cc2)cc1	-15.7	112.1*	20.3	106.6*	90.4	39.0*	103.7*
COc1ccc(-c2ccc([C@@H]3[C@H]4CN(C(=O)Cc5ccncc5)CCCCN4[C@H]3CO)cc2)cc1	-7.7	84.3	-9.8	nt	nt	nt	nt
O=C(Cc1ccncc1)N1CCCCN2[C@H](CO)[C@@H](c3ccc(-c4ccncc4)cc3)[C@H]2C1	17.0	116.2*	-7.2	-13.0	-10.8	7.5	4.6
COC(=O)[C@@H]1[C@@H](CO)[C@@H]2Cn3c(ccc(-c4cccc(OC)c4)c3=O)[C@H]1N2CC1CC1	nt	60.8	0.0	nt	nt	nt	nt
N#Cc1ccc(-c2ccc([C@H]3[C@@H](CO)N4CCCCN(C(=O)Cc5ccccc5)C[C@H]34)cc2)cc1	-21.2	79.9	5.3	nt	nt	nt	nt
